# Reference: PubChem BioAssay AID1159580 (chemical genetic matrix, 2015)
# Among all 5,500 compounds or so, about 2,000 (36%) were called active. Not shown: some 18% with an inconclusive outcome. Some of the results follow. A number with no mark means an inactive call. Cut-off read from the data, not from the text of the source: active = normalized growth mostly below about 0.91 (no sharp cut-off); inconclusive = no clear call, values can overlap the other calls; inactive = mostly above about 0.92.
# Assay: chemical genetic growth profiling, strain panel (AID 1159580);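 note: tested at 20 µM; growth read once vehicle control cultures reached saturation at 30 °C; 1 = growth at the plate median or of vehicle wells; lower values mean less growth of the strain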
# Details: S. cerevisiae deletion strains, growth OD
# [1] = locus YGR078C, strain PAC10, hits give low values
# [2] = locus YNL322C, strain KRE1, hits give low values
# [3] = locus YPL241C, strain CIN2, hits give low values
# [4] = locus YDL101C, strain DUN1, hits give low values
# [5] = locus YHR030C, strain SLT2, hits give low values
smiles,measurement,setting,value
CCCCS(=N)(=O)CC[C@H](N)C(=O)O (some centres undefined),normalized growth,"locus YAL040C, strain CLN3, hits give low values",0.986
same,normalized growth,"locus YDR363W, strain ESC2, hits give low values",0.99
same,normalized growth,"locus YER002W, strain NOP16, hits give low values",1.01
same,normalized growth,[1],0.995
same,normalized growth,"locus YNL175C, strain NOP13, hits give low values",0.984
same,normalized growth,"locus YNL197C, strain WHI3, hits give low values",0.991
same,normalized growth,"locus YNL224C, strain SQS1, hits give low values",0.983
same,normalized growth,[2],0.994
same,normalized growth,"locus YOR083W, strain WHI5 (second series), hits give low values",0.977
same,normalized growth,[3],1
COc1ccc(C(=O)c2sc(Nc3ccccc3)nc2-c2ccccc2)cc1,normalized growth,"locus YAL013W, strain DEP1, hits give low values",0.999
same,normalized growth,"locus YBR229C, strain ROT2, hits give low values",0.979
same,normalized growth,"locus YCL061C, strain MRC1, hits give low values",1
same,normalized growth,[4],1
same,normalized growth,"locus YDR150W, strain NUM1, hits give low values",1.01
same,normalized growth,"locus YEL061C, strain CIN8, hits give low values",0.96
same,normalized growth,[1],0.994
same,normalized growth,[5],0.907
same,normalized growth,"locus YHR087W, strain rtc3, hits give low values",0.958
same,normalized growth,"locus YJR043C, strain POL32, hits give low values",0.988
same,normalized growth,"locus YJR075W, strain HOC1, hits give low values",0.975
same,normalized growth,"locus YKL190W, strain CNB1, hits give low values",0.997
same,normalized growth,"locus YLR039C, strain RIC1, hits give low values",0.825
same,normalized growth,"locus YLR058C, strain SHM2 (second series), hits give low values",1.02
same,normalized growth,"locus YLR085C, strain ARP6, hits give low values",0.853
same,normalized growth,"locus YLR262C, strain YPT6, hits give low values",0.993
same,normalized growth,"locus YML094W, strain GIM5, hits give low values",0.927
same,normalized growth,"locus YMR219W, strain ESC1, hits give low values",0.976
same,normalized growth,"locus YMR263W, strain SAP30, hits give low values",0.971
same,normalized growth,"locus YMR307W, strain GAS1, hits give low values",0.925
same,normalized growth,"locus YNL153C, strain GIM3, hits give low values",1.03
same,normalized growth,"locus YNL298W, strain CLA4 (second series), hits give low values",0.953
same,normalized growth,[2],0.989
same,normalized growth,"locus YNR030W, strain Alg12, hits give low values",0.913
same,normalized growth,"locus YOL006C, strain TOP1, hits give low values",0.893
same,normalized growth,"locus YPL055C, strain LGE1, hits give low values",0.916
same,normalized growth,[3],0.898
same,normalized growth,"locus YPR135W, strain CTF4, hits give low values",0.857
COc1ccc2c(c1)CCc1sc(NC(=O)c3ccco3)nc1-2,normalized growth,"locus YAR019C, strain CDC15, hits give low values",0.957
same,normalized growth,"locus YBL105C, strain PKC1, hits give low values",0.961
same,normalized growth,"locus YBR135W, strain CKS1, hits give low values",0.953
same,normalized growth,"locus YBR136W, strain MEC1, hits give low values",0.969
same,normalized growth,"locus YBR160W, strain CDC28, hits give low values",0.965
same,normalized growth,"locus YDL017W, strain CDC7, hits give low values",0.971
same,normalized growth,"locus YDL028C, strain MPS1, hits give low values",0.971
same,normalized growth,[4],0.993
same,normalized growth,"locus YDL108W, strain KIN28, hits give low values",0.947
same,normalized growth,"locus YDL132W, strain cdc53, hits give low values",0.97
same,normalized growth,"locus YDL214C, strain PRR2, hits give low values",0.901
same,normalized growth,"locus YDR052C, strain DBF4, hits give low values",0.969
same,normalized growth,"locus YDR054C, strain cdc34, hits give low values",0.955
same,normalized growth,"locus YDR226W, strain ADK1, hits give low values",0.957
same,normalized growth,"locus YDR477W, strain SNF1, hits give low values",0.889
same,normalized growth,"locus YER123W, strain YCK3, hits give low values",0.858
same,normalized growth,"locus YER133W, strain GLC7, hits give low values",0.872
same,normalized growth,"locus YFL009W, strain cdc4, hits give low values",0.963
same,normalized growth,"locus YFL029C, strain CAK1, hits give low values",0.959
same,normalized growth,"locus YFR003C, strain YPI1, hits give low values",0.964
same,normalized growth,"locus YFR019W, strain FAB1, hits give low values",0.996
same,normalized growth,"locus YFR028C, strain CDC14, hits give low values",0.95
same,normalized growth,"locus YGR040W, strain KSS1, hits give low values",0.872
same,normalized growth,"locus YGR052W, strain FMP48, hits give low values",0.94
same,normalized growth,"locus YGR092W, strain DBF2, hits give low values",0.803
same,normalized growth,[5],0.757 (active)
same,normalized growth,"locus YHR079C, strain IRE1, hits give low values",0.952
same,normalized growth,"locus YHR082C, strain KSP1, hits give low values",0.918
same,normalized growth,"locus YHR205W, strain SCH9, hits give low values",0.921
same,normalized growth,"locus YIL147C, strain SLN1, hits give low values",0.957
same,normalized growth,"locus YJL095W, strain BCK1, hits give low values",0.895
same,normalized growth,"locus YJL128C, strain PBS2, hits give low values",0.934
same,normalized growth,"locus YJL157C, strain FAR1, hits give low values",0.889
same,normalized growth,"locus YJR016C, strain ILV3, hits give low values",0.961
same,normalized growth,"locus YJR066W, strain TOR1 (second series), hits give low values",0.872
same,normalized growth,"locus YJR066W, strain TOR1, hits give low values",0.924
same,normalized growth,"locus YKL048C, strain ELM1, hits give low values",0.959
same,normalized growth,"locus YKL067W, strain YNK1, hits give low values",0.92
same,normalized growth,"locus YKL101W, strain HSL1, hits give low values",0.941
same,normalized growth,"locus YKL193C, strain SDS22, hits give low values",0.95
same,normalized growth,"locus YKL203C, strain TOR2, hits give low values",0.951
same,normalized growth,"locus YLR113W, strain HOG1, hits give low values",0.823 (active)
same,normalized growth,"locus YLR133W, strain CKI1, hits give low values",0.93
same,normalized growth,"locus YLR403W, strain SFP1, hits give low values",0.915
same,normalized growth,"locus YML070W, strain DAK1, hits give low values",0.88
same,normalized growth,"locus YMR001C, strain CDC5, hits give low values",0.946
same,normalized growth,"locus YMR205C, strain PFK2 (second series), hits give low values",0.927
same,normalized growth,"locus YMR277W, strain FCP1, hits give low values",0.954
same,normalized growth,"locus YNL006W, strain LST8, hits give low values",0.967
same,normalized growth,"locus YNL020C, strain ARK1, hits give low values",0.928
same,normalized growth,"locus YNL161W, strain CBK1, hits give low values",0.96
same,normalized growth,"locus YNL183C, strain NPR1, hits give low values",0.938
same,normalized growth,"locus YNL207W, strain RIO2, hits give low values",0.96
same,normalized growth,"locus YNL222W, strain SSU72, hits give low values",0.957
same,normalized growth,"locus YNL307C, strain MCK1 (second series), hits give low values",0.94
same,normalized growth,"locus YOL078W, strain AVO1, hits give low values",0.961
same,normalized growth,"locus YOL136C, strain PFK27, hits give low values",0.882
same,normalized growth,"locus YOR061W, strain CKA2, hits give low values",0.887
same,normalized growth,"locus YOR119C, strain RIO1, hits give low values",0.865
same,normalized growth,"locus YOR231W, strain MKK1, hits give low values",0.932
same,normalized growth,"locus YOR329C, strain SCD5, hits give low values",0.969
same,normalized growth,"locus YPL031C, strain PHO85, hits give low values",0.828
same,normalized growth,"locus YPL153C, strain RAD53, hits give low values",0.845
same,normalized growth,"locus YPL204W, strain HRR25, hits give low values",0.896
same,normalized growth,"locus YPL209C, strain IPL1, hits give low values",0.968
same,normalized growth,"locus YPL256C, strain CLN2, hits give low values",0.918
same,normalized growth,"locus YPR025C, strain CCL1, hits give low values",0.953
same,normalized growth,"locus YPR106W, strain ISR1, hits give low values",0.969
same,normalized growth,"locus YPR111W, strain DBF20, hits give low values",0.967
same,normalized growth,"strain NNK1, hits give low values",0.973
same,normalized growth,"strain TSCII, hits give low values",0.959
